Data reported in PubChem BioAssay (Tox21).
Results filed as inconclusive are left out. Entries that show only a call come without a potency. A structure can be active in one record and inactive in another. Active and inactive are the calls of the source. Calls follow the shape of the dose curve; as a rule, active = well fitted activation curve with a large enough effect in the repeat runs; inconclusive = weak or mixed curves; inactive = flat fitted curve, though single readings scatter.

Test: A CellTox Green Cytotoxicity Assay to monitor cytotoxicity in HepG2 cells - 32 hour (AID 1224883); also: nearly all actives have a fitted effect of over 50% in size
Conditions: CellTox Green fluorescence; series mostly up to 76.8 µM
Text: National Center for Advancing Translational Sciences [NCATS]
NIH Chemical Genomics Center [NCGC]
U.S. Environmental Protection Agency [EPA]
National Institutes of Environmental Health Sciences [NIEHS]
National Toxicology Program [NTP]
Cell-based models are critical for drug discovery. Determining the natural cytotoxic effects resulting from test compounds is an essential research activity. A CellTox Green Cytotoxicity Assay to monitor cytotoxicity in real time of continues cell culture during 40 hours of the compound treatment was used to screen Tox21 10K library compounds in HepG2 cells. CellTox Green Cytotoxicity Assay is a nonlytic, homogeneous, biofluorescent method to measure cytotoxicity in cell culture after experimental manipulation. The assay system uses a proprietary asymmetric cyanine dye that is excluded from viable cells but preferentially stains the dead cell's DNA. […] Viable cells produce no appreciable increases in fluorescence. Therefore, the fluorescence signal produced by the binding interaction with dead cell DNA is proportional to cytotoxicity.
The mixture of HepG2 cell suspension and reagents were dispensed at 600cells/6 ul/well in 1536-well tissue culture treated black solid bottom plates using a Multidrop dispenser. After the assay plates were incubated at a 37 C/5% CO2 incubator for 5 hours, 23 nL of compounds dissolved in DMSO, positive and negative controls was transferred to the assay plate by a pintool work station. The plates were incubated at 37 C for 40 hours. The fluorescence intensity were measured at 0h, 8h, 16h, 24h, 32h and 40h time points using ViewLux plate reader during compound treatment.
Potency is read from the fitted curve at half-maximal effect.

SMILES	Potency
CS(=O)(=O)Nc1ccc([N+](=O)[O-])cc1Oc1ccccc1	inactive
O=Nc1ccc(O)cc1	inactive
COC(=O)c1ccc(C(=O)OC)cc1	19.8 µM (active) and inactive
C=CC(=O)OCCCCCCCC(C)C	inactive
COC(=O)c1ccccc1O	inactive
CCCCCCCCCCC=CC1CC(=O)OC1=O (stereo not given)	inactive
C[C@@H](O)[C@H]1C(=O)N2C(C(=O)O)=C(S[C@@H]3CN[C@H](C(=O)N(C)C)C3)[C@H](C)[C@H]12	inactive
O=S(=O)(O)c1cc(S(=O)(=O)O)c2c(N=Nc3ccccc3)c(O)ccc2c1	inactive
NC(=O)NNc1ccccc1	inactive
Clc1cc(Cl)c(Cl)cc1Cl	inactive
Cc1cc(O)cc(C)c1Cl	inactive
O=C(c1cc(O)c(O)c(O)c1)c1ccc(O)c(O)c1O	inactive
CC#C[C@]1(O)CC[C@H]2[C@@H]3CCC4=CC(=O)CCC4=C3[C@@H](c3ccc(N(C)C)cc3)C[C@@]21C	inactive
NCCc1ccc(O)c(O)c1	inactive
Cc1cc(NS(=O)(=O)c2ccc(N)cc2)no1	inactive
OC1CCCC1	inactive
CCC(=O)O	inactive
O=C(O)c1cc(-c2ccccc2)nc2ccccc12	inactive
CC1=CC[C@H]2C[C@@H]1C2(C)C	inactive
O=C1N=C(O)CN1/N=C/c1ccc(-c2ccc([N+](=O)[O-])cc2)o1	inactive

SMILES	Potency
c1ccc2[nH]cnc2c1	inactive
NCc1cccc(CN)c1	inactive
O=C1O[C@H](CO)[C@@H](O)[C@H](O)[C@H]1O	inactive
CCCCNC(N)=O	inactive
CC1COc2ccccc2N1C(=O)C(Cl)Cl (stereo not given)	inactive
O=[N+]([O-])C(CO)(CO)CO	inactive
Nc1nc2ncc(CNc3ccc(C(=O)N[C@@H](CCC(=O)O)C(=O)O)cc3)nc2c(=O)[nH]1	inactive
CC(C)(CO)COC(=O)C(C)(C)CO	inactive
CC(=O)CCc1ccccc1	inactive
Cc1cc(Cc2ccc(N)c(C)c2)ccc1N	inactive
C=C1CC[C@H](O)CC1=C/C=C1\CCC[C@]2(C)[C@@H]([C@H](C)/C=C/[C@H](C)C(C)C)CC[C@@H]12	inactive
OC[C@@H](O)[C@H](O)[C@H](O)[C@@H](O)CO	inactive
C/C=C(C)/C=C/C=C(C)C	inactive
CC(C)(N=C=O)c1cccc(C(C)(C)N=C=O)c1	inactive
OCCOCCOCCOCCO	inactive
Oc1c(Cl)cc(Cl)c(Cl)c1Cl	inactive
CCOC(=O)/C=C\C(=O)OCC	inactive
COCC(C)O (stereo not given)	inactive
O=C(Cl)c1c(Cl)c(Cl)c(C(=O)Cl)c(Cl)c1Cl	inactive
CCc1ccc(O)cc1	inactive
